Structures can show the parent of a compound that is named as a salt.

Euclidean distance data for 35 compounds are collected here from the supplement of paper PMC10127200.

The test system of this assay is 786-O. Description: Euclidean distance of Cell Painting phenotypic profile (signed KS, 77 features) to DMSO centroid (dimensionless distance); higher = stronger phenotypic change vs DMSO (phenoactivity). To be noted: 48 h; 5 or 10 uM (library dependent). The method in brief:
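At 10 or 5 uM, as set by the library, and 0.1% DMSO final, compounds were applied for 48 h to five cancer lines and one healthy fibroblast line. Stained cells were imaged confocally at 20X in 9 fields per well, and Harmony extracted 77 features scored as signed Kolmogorov-Smirnov statistics against vehicle wells on the same plate. Profiles underwent plate-position correction, correlation weighting and replicate averaging at the top dose. Phenoactivity is the Euclidean distance from each such profile to the median vehicle profile.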
On to `CN1c2ccccc2C(NCCCCCCC(=O)O)c2ccc(Cl)cc2S1(=O)=O` (stereo not given) [Tianeptine sodium], for which the Euclidean distance stood at 1.2.

In turn, `CC(C)=CCOc1c2occc2cc2ccc(=O)oc12` [Imperatorin] returned an Euclidean distance of 1.11. With `Cc1cccc(C)c1NC1=NCCCS1` [Xylazine], the Euclidean distance amounted to 1.17. In turn, `CC(C)NCC(O)c1ccccc1Cl` (stereo not given) [Clorprenaline HCl] displayed an Euclidean distance of 1.06. `CCC1(c2cccc(O)c2)CCCCN(C)C1` (stereo not given) [Meptazinol HCl] came in with an Euclidean distance of 1.46. Regarding `C[C@@H]1CC[C@@]2(OC1)O[C@H]1C[C@H]3[C@@H]4CC=C5C[C@@H](O[C@@H]6O[C@H](CO)[C@@H](O[C@@H]7O[C@@H](C)[C@H](O)[C@@H](O)[C@H]7O)[C@H](O)[C@H]6O[C@@H]6O[C@@H](C)[C@H](O)[C@@H](O)[C@H]6O)CC[C@]5(C)[C@H]4CC[C@]3(C)[C@H]1[C@@H]2C` [Dioscin], the Euclidean distance was 1.76. To `COc1ccc(OC)c(C(O)C(C)N)c1` (stereo not given) [Methoxamine HCl] belongs 0.732.

Turning to `C#C[C@]1(OC(=O)CCCCCC)CC[C@H]2[C@@H]3CCC4=CC(=O)CC[C@@H]4[C@H]3CC[C@@]21C` [Norethisterone Enanthate], the Euclidean distance was 2.37. The value for `O=C1CCC[C@@H]2[C@H]3CCCN4CCC[C@@H](CN12)[C@@H]34` [(+)-Matrine] was 1; that for `O=C(NCC1CCOCC1)c1cnc(Nc2ccc(Cl)cc2Cl)nc1C(F)(F)F` was 0.865; that for `CN1C[C@H](C(=O)N[C@]2(C)O[C@@]3(O)[C@@H]4CCCN4C(=O)[C@H](Cc4ccccc4)N3C2=O)C[C@@H]2c3cccc4[nH]cc(c34)C[C@H]21` [Dihydroergotamine Mesylate] was 1.1.

The compound `C=C1[C@@H](C)[C@H]2[C@H](Cc3ccccc3)NC(=O)[C@]23[C@H](OC(C)=O)/C=C/[C@@](C)(O)C(=O)[C@@H](C)C/C=C/[C@H]3[C@@H]1O` [Cytochalasin D] yielded an Euclidean distance of 4.23.

In turn, `CCC12C=CCN3CC[C@@]4(c5ccc(OC)cc5N(C)[C@H]4[C@@](O)(C(=O)OC)[C@@H]1OC(C)=O)[C@@H]32` (stereo not given in full) [Vindoline] registered an Euclidean distance of 1.01.

Turning to `NCC(O)c1ccc(O)cc1` (stereo not given) [(+.-)-Octopamine HCl], the Euclidean distance came to 1.71. The value for `COC(=O)[C@@H](N)CCCNC(=N)N[N+](=O)[O-]` was 0.931. The value for `CC[C@@]1(O)C[C@H](O[C@H]2C[C@H](N(C)C)[C@H](O)[C@H](C)O2)c2c(cc3c(c2O)C(=O)c2c(O)cccc2C3=O)[C@H]1C(=O)OC` [Aclacinomycin] was 2.61. To `CCC(COC(=O)c1cc(OC)c(OC)c(OC)c1)(c1ccccc1)N(C)C` (stereo not given) [Trimebutine] belongs 0.93. On to `CC(C)OC(=O)[C@H](C)N[P@](=O)(CO[C@H](C)Cn1cnc2c(N)ncnc21)Oc1ccccc1` [Tenofovir Alafenamide (GS-7340)], for which the Euclidean distance came to 1.71. To `Cl[TeH]1(Cl)(Cl)OCCO1.N` belongs 1.48. To `N.N.[Cl][Pt][Cl]` [Cisplatin] belongs 1.62; to `CC(=O)O[C@H]1C[C@@H]2CC[C@@H]3[C@H](CC[C@@]4(C)[C@H]3C[C@H]([N+]3(C)CCCCC3)[C@@H]4OC(C)=O)[C@@]2(C)C[C@@H]1[N+]1(C)CCCCC1` [Pancuronium dibromide], 1.41.

The compound `CC[N+](C)(CC)CCOC(=O)C(O)(c1ccccc1)c1ccccc1` [Methylbenactyzine Bromide] had an Euclidean distance of 0.693. The value for `COc1ccc2[nH]cc(CCN)c2c1` [5-Methoxytryptamine] was 0.978; that for `O=C(C[S+]([O-])C(c1ccccc1)c1ccccc1)NO` (stereo not given) [Adrafinil] was 1.35. Compound `CC(C)(C)c1cc(C=C(C#N)C#N)cc(Br)c1O` showed an Euclidean distance of 1.41. To `CC(C)(O)C(Cl)(Cl)Cl` [Chlorobutanol] belongs 1.34. For the compound `CCOC(=O)c1cncn1[C@H](C)c1ccccc1` [Etomidate], the Euclidean distance worked out at 2.62. To `CC1(C)C(C=C(Cl)Cl)C1C(=O)OCc1cccc(Oc2ccccc2)c1` (stereo not given) [Permethrin] belongs 1.12; to `CC[C@H](C)[C@@H]([C@@H](CC(=O)N1CCC[C@H]1[C@H](OC)[C@@H](C)C(=O)N[C@H](C)[C@@H](O)c1ccccc1)OC)N(C)C(=O)[C@@H](NC(=O)[C@@H](NC)C(C)C)C(C)C` [Monomethyl auristatin E (MMAE)], 3.13; to `O=c1[nH]c2ccccc2n1CCCN1CCC(n2c(=O)[nH]c3cc(Cl)ccc32)CC1` [Domperidone], 1.75. In the case of `Fc1cc(F)c2c(c1)[C@H]1C=CC[C@H]1C(c1cccnc1)N2` (stereo not given in full) [Golgicide A], the Euclidean distance turned out to be 0.733. To `Nc1ccncc1` [4-Aminopyridine] belongs 1.38. The value for `C[C@@H]1[C@H](O)[C@@H](C)/C=C/C=C/CC/C=C/C=C/C=C/C=C/[C@H](O[C@H]2O[C@@H](C)[C@H](O)[C@@H](N)[C@H]2O)C[C@@H]2O[C@](O)(C[C@@H](O)[C@H](O)CC[C@@H](O)C[C@@H](O)C[C@@H](O)CC(=O)O[C@H]1C)C[C@H](O)[C@H]2C(=O)O` [Nystatin (Fungicidin)] was 1.05. `CN1CCN(c2nc3ccccc3nc2Cl)CC1` showed an Euclidean distance of 0.803.

Turning to `CC(C)(C)[C@]1(O)CC2OC(=O)CC23C(=O)OC2OC(=O)[C@H](O)C231` (stereo not given in full) [Bilobalide], the Euclidean distance came out at 1.
